Values joined by “and” are separate entries in the source; they are usually repeats but may differ in a detail not shown here. Identical values can stand only once. Inconclusive results are not listed. The source holds several records for some structures; these can differ, active in one and inactive in another. Active and inactive are the calls of the source. How the source made its calls, unless noted: active means hit-call score of the fitted dose curve at least 0.9, where 1 is the maximum; inconclusive means response in the unintended direction; inactive means score below 0.9.
Legend:
[1] = test system: Thyroperoxidase (TPO), gene 54314; test: CCTE_Simmons_AUR_rTPO: CCTE's Amplex UltraRed Assay for Thyroperoxidase (TPO) Inhibition, Simmons Lab (AID 2283662);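 on AC50: potency for loss of signal meaning inhibition of peroxidase activity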
In short: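 Rat thyroid microsomes (5 ug protein) were incubated with test compound (8 concentrations, 5 nM–87.5 uM final, 0.5% DMSO), 25 uM Amplex UltraRed and 300 uM H2O2 in 200 mM phosphate buffer for 30 min at 37C in the dark; fluorescence read at 544/590 nm.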

[2] = CCTE_Simmons_CellTiterGLO_HEK293T: Viability Assessment in CCTE's Assays for Thyroperoxidase (TPO) Inhibition, Simmons Lab (AID 2283665);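 on AC50: cells exposed to compound for 24 h before readout; actives reduce ATP signal below DMSO vehicle meaning cytotoxicity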
In short: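 HEK293T cells in DMEM with 1% FBS were dosed with 8 concentrations (5 nM–87.5 uM final, 0.5% DMSO) for 24 hr at 37C; ATP content was read by CellTiter-Glo luminescence, loss-of-signal versus DMSO, three biological replicates.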

[3] = Tanguay_ZF_120hpf_TR_legacy: (Legacy) Oregon State University Tanguay Lab 120 Hour Post-fertilization zebrafish Assay for Touch Response (AID 2283667)
In short: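 5D WT embryos; static exposure to 120 hpf, 28C, sealed/dark; DMSO 0.64% v/v final. TR scored present/absent; dead embryos excluded. Pos ctrl 5uM trimethyltin chloride.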

[4] = CCTE_Padilla_ZF_144hpf_TERATOSCORE: (Legacy) CCTE's 144 Hour Post-fertilization zebrafish Assay Teratoscore, Padilla Lab (AID 2283679; active means hit-call score of the fitted dose curve at least 0.9, where 1 is the maximum; inactive means score below 0.9;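 further: zebrafish embryos with chorions exposed by immersion from 6-8 hpf to 5 dpf with daily renewal; teratogenicity score from eye scoring of death hatching and malformations at 144 hpf; higher score means more developmental defects relative to DMSO baseline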)
In short: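 Larvae scored by eye at 144 hpf for death, hatching and malformations after a day in clean Hanks'. Before that, daily-renewed exposure at 80 uM (0.4% DMSO, 26C) from roughly 6-8 hpf through 5 dpf, 4 embryos per chemical.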

[5] = CEETOX_H295R_MTT_cell_viability: Viability Assessment in the CeeTox HT-H295R MTT Assay (AID 2283718; active means hit-call score of the fitted dose curve at least 0.9, where 1 is the maximum; inactive means score below 0.9)
In short: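 MTT reduction (0.5 mg/ml, 4 h at 37 C; absorbance at 570 and 650 nm) gave viability as background-corrected percent change versus controls. H295R cells had 48 h forskolin (10 uM) prestimulation, then 48 h chemical exposure at 0.1% DMSO.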

[6] = Tanguay_ZF_120hpf_ActivityScore_legacy: (Legacy) Oregon State University Tanguay Lab 120 Hour Post-fertilization zebrafish Assay Score for Activity (AID 2283742);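 on AC50: dechorionated Tropical 5D wild-type zebrafish embryos held singly per well; static exposure from 6 hpf until 120 hpf at 28 °C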
In short: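 Embryos are staged, enzymatically dechorionated at 4 hpf, placed individually at 6 hpf, then held in test chemical (0.64% DMSO) at 28C until 120 hpf. Mortality and malformations are scored by brightfield, with non-mortality endpoints skipped for dead embryos.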

[7] = target: Luciferin 4-monooxygenase (Photinus pyralis) (UniProt P08659); test: CCTE_Simmons_QuantiLum_inhib_2: CCTE's Firefly Luciferase Inhibition Assay, Simmons Lab (AID 2283767);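 on AC50: potency for inhibitors that lower luciferase luminescence relative to DMSO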
In short: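 Recombinant firefly luciferase (5 ng/well, 200 mM potassium phosphate with 1 mg/ml BSA) was exposed to 8 concentrations from 5 nM to 87.5 uM (final, 0.5% DMSO) for 30 min at 37C in the dark. Loss of luminescence versus DMSO was read after injecting D-luciferin/ATP-analogue reagent.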

[8] = target: zebrafish Estrogen Receptor (ESR1), esr1 (gene 259252) (UniProt P57717); test: ATG_zfER1_XSP1: Attagene TRANS-FACTORIAL Multi-Species (XSP1) HepG2 Assay for zebrafish Estrogen Receptor (ESR1) (AID 2283772)
In short: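 Exogenous chimeric receptor-GAL4 activity is measured in transiently transfected human HepG2 liver cells after 24 h compound exposure. Reporter transcripts are detected by RT-PCR and fluorescent capillary electrophoresis, analysed for signal gain relative to DMSO.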

[9] = test system: frog Estrogen Receptor (ESR2), gene 100174814; test: ATG_frER2_XSP1: Attagene TRANS-FACTORIAL Multi-Species (XSP1) HepG2 Assay for frog Estrogen Receptor (ESR2) (AID 2283774)
In short: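 Transactivation of an exogenous receptor-Gal4 fusion is tracked in transfected HepG2 cells via induced reporter transcript levels. After 24 h treatment, RT-PCR with capillary electrophoresis quantifies signal gain over DMSO.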

[10] = ACEA_AR_agonist_AUC_viability: ACEA Biosciences xCELLigence Real-Time Cell Analysis on Androgen Receptor Agonism for Viability (AID 2283775);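 on AC50: viability read 80 hours after compound addition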
In short: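 Read-out is area under the impedance curve at 80 h post-dose in 22Rv1 cells, with DMSO as baseline and signal loss taken as reduced viability. Compounds ran in duplicate from 100 uM final.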

[11] = ACEA_AR_antagonist_AUC_viability: ACEA Biosciences xCELLigence Real-Time Cell Analysis on Androgen Receptor Antagonism for Viability (AID 2283776);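 further: 22Rv1 human prostate cancer cells growing on impedance electrode plates; area under impedance growth curve at 80 h after dosing as viability; hits lower the growth signal relative to DMSO meaning cytotoxicity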
In short: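 Impedance read-out (RT-CES): area under growth curve at 80 h post-dose, loss of signal scored vs DMSO baseline. 22Rv1 cells; 8-pt 1:4 series, top 100 uM final, ≤0.5% DMSO; biological duplicate.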

[12] = test system: frog Estrogen Receptor (ESR1), gene 398734; test: ATG_frER1_XSP1: Attagene TRANS-FACTORIAL Multi-Species (XSP1) HepG2 Assay for frog Estrogen Receptor (ESR1) (AID 2283777)
In short: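 Human hepatoma HepG2 cells carried transiently transfected multiplexed Gal4-driven reporters and were exposed to test chemicals for 24 hours. Transcripts were quantified by fluorescent RT-PCR with capillary electrophoresis, referenced to DMSO.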

[13] = target: chicken Estrogen Receptor (ESR1), ESR1 (gene 396099) (UniProt P06212); test: ATG_chERa_XSP1: Attagene TRANS-FACTORIAL Multi-Species (XSP1) HepG2 Assay for chicken Estrogen Receptor (ESR1) (AID 2283779)
In short: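 Human liver HepG2, transient MRTU transfection (NR-Gal4 chimeras, GAL4-UAS reporters); 24 h compound exposure; 3 nM 6-alpha-fluorotestosterone in medium. Total RNA → RT-PCR → 6-FAM primer extension → HpaI → CE. Positive direction vs DMSO baseline.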

[14] = test system: turtle Estrogen Receptor (ESR1), gene 101933533; test: ATG_trERa_XSP1: Attagene TRANS-FACTORIAL Multi-Species (XSP1) HepG2 Assay for turtle Estrogen Receptor (ESR1) (AID 2283781)
In short: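 Activity was taken as gain of reporter transcript over DMSO controls. HepG2 cells carrying GAL4-UAS-driven reporters were exposed for 24 h before RNA was extracted and reporter sequences were measured by fluorescence after capillary separation.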

[15] = STM_H9_OrnCyssISnorm_ratio: Stemina devTOX quickPredict H9 human embryonic stem cell (hESC)-based Assay for Ornithine (ORN):Cystine (CYSS) Ratio (AID 2283714)
In short: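 Steps: H9 hESCs in pluripotent state dosed 72h, medium plus compound renewed every 24h; conditioned medium from the final 24h deproteinized in 40% acetonitrile; ORN and CYSS quantified by UPLC-HRMS with C13 spike-ins; ratio relative to vehicle.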

[16] = ACEA_ER_AUC_viability: ACEA Biosciences xCELLigence Real-Time Cell Analysis on Estrogen Receptor Agonism for Viability (AID 2283782);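 further: continuous compound exposure with impedance area under curve over 80 h; hit means loss of impedance signal meaning reduced cell growth or viability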
In short: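 T-47D; phenol red-free RPMI1640 + 10% CS-FBS; 8 conc., 1:4 serial, max 100 uM final, ≤0.5% DMSO; n = 2; continuous exposure; impedance monitored to 80 h post-dose; AUC vs DMSO.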

[17] = STM_H9_CystineISnorm_perc: Stemina devTOX quickPredict H9 human embryonic stem cell (hESC)-based Assay for Cystine (CYSS) Metabolite Biomarker, Normalized (AID 2283713; active means hit-call score of the fitted dose curve at least 0.9, where 1 is the maximum; inactive means score below 0.9)
In short: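 Undifferentiated H9 hESCs were exposed to compound for 72h, with medium and compound replaced every 24h. Final-24h conditioned medium was deproteinized and analyzed by UPLC-HRMS. Cystine EIC area was normalized to spiked C13 standard and 0.1% DMSO median.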

[18] = test system: zebrafish Androgen Receptor (AR), gene 100005148; test: ATG_zfAR_XSP1: Attagene TRANS-FACTORIAL Multi-Species (XSP1) HepG2 Assay for zebrafish Androgen Receptor (AR) (AID 2283771)
In short: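 HepG2 cells were transiently transfected with a zebrafish AR-GAL4 reporter system and partially stimulated with 3 nM 6-alpha-fluorotestosterone. Reporter mRNA was measured after 24 h dosing by RT-PCR with capillary electrophoresis, and gain-of-signal was fitted relative to DMSO.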

[19] = test system: zebrafish Estrogen Receptor (ESR2B), gene 317733; test: ATG_zfER2b_XSP1: Attagene TRANS-FACTORIAL Multi-Species (XSP1) HepG2 Assay for zebrafish Estrogen Receptor (ESR2B) (AID 2283773)
In short: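 Gain-of-signal endpoint relative to DMSO: reporter transcript levels quantified by RT-PCR and capillary electrophoresis after 24 h compound exposure of HepG2 cells expressing a zebrafish ER2b-Gal4 chimera.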

Measured: AC50

Luciferin 4-monooxygenase (Photinus pyralis), sequence (P08659 whole entry, looked up): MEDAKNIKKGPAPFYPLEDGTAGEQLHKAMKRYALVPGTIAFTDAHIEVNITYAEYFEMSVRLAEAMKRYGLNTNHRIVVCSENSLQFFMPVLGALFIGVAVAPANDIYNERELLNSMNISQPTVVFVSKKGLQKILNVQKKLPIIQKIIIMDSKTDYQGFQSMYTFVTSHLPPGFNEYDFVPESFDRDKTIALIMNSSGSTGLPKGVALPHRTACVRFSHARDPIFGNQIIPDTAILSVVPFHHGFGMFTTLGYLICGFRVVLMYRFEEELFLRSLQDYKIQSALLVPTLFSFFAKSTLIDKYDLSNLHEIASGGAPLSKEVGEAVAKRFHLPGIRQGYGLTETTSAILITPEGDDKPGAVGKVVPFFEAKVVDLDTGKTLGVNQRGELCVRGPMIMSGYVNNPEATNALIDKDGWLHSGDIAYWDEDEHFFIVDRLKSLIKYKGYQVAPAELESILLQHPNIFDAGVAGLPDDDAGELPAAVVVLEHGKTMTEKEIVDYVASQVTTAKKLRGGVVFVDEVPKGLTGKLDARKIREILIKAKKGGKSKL
zebrafish Estrogen Receptor (ESR1), esr1 (gene 259252), sequence (P57717 whole entry, looked up, the tested form may be a part): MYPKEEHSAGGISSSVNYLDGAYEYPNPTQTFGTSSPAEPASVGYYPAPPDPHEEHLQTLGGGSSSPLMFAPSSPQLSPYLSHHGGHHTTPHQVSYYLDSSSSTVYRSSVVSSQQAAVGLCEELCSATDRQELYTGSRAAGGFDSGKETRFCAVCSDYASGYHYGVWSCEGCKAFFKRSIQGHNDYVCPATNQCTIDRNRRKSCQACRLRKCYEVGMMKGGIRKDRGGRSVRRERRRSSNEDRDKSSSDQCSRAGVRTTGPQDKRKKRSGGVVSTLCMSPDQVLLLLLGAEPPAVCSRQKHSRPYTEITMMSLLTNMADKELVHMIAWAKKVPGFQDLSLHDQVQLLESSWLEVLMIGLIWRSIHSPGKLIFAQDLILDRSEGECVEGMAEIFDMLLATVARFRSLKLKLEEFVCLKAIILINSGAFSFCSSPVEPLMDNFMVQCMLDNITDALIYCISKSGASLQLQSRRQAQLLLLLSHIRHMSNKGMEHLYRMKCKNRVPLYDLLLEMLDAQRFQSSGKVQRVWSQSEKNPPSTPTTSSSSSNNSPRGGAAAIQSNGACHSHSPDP
chicken Estrogen Receptor (ESR1), ESR1 (gene 396099), sequence (P06212 whole entry, looked up, the tested form may be a part): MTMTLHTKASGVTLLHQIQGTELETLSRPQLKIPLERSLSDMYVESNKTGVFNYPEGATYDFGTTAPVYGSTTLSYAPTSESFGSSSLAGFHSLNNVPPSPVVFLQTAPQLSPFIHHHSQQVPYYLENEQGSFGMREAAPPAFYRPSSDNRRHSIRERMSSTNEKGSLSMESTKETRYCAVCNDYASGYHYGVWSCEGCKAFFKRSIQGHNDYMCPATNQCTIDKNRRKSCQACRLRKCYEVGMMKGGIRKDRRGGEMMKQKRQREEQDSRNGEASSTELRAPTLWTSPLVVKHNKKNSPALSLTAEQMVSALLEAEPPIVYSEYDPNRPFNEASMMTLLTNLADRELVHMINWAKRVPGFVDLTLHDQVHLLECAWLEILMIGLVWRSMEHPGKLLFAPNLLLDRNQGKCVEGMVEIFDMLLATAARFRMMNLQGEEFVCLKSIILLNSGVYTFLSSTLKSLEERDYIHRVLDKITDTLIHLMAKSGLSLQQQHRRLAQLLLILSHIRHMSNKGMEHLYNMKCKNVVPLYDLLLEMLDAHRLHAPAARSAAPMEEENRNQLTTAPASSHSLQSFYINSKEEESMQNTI

C#C[C@]1(O)CC[C@H]2[C@@H]3CCc4cc(O)ccc4[C@H]3CC[C@@]21C
inactive: [3] | [5] | [6] | [7] | [10] | [11]
active: [1] 9.38 µM | [2] 37.5 µM | [4] 5.77 µM | [8] 0.000281 µM | [9] 0.000273 µM | [11] 30.5 µM | [12] 0.0393 nM | [13] 0.0617 nM | [14] 0.0403 nM

CCCCN(CCO)CCO
inactive: [15]

COc1ccccc1O
inactive: [2] | [7] | [11]
active: [1] 21.7 µM

CN1CCc2cccc3c2[C@H]1Cc1ccc(O)c(O)c1-3
active: [1] 0.522 µM | [2] 14.4 µM | [7] 12.5 µM | [10] 11.4 µM | [11] 4.25 µM | [16] 7.27 µM

CC(C)(C)c1cccc(O)c1
inactive: [2] | [5] | [7] | [10] | [11]
active: [1] 18.9 µM

O=C(O)c1ccccc1O
inactive: [10]
active: [17] 1490 µM

CCc1cccc(O)c1
inactive: [2] | [10] | [11] | [16]
active: [1] 16.6 µM | [7] 55.2 µM

O=C1CCCCCCCCCCCC(=O)OCCO1
active: [15] 13.2 µM | [16] 71.8 µM

CC/C(=C(\c1ccccc1)c1ccc(OCCN(C)C)cc1)c1ccccc1
inactive: [1] | [3] | [5] | [6] | [7] | [18] | [8] | [19] | [11]
active: [1] 24.2 µM | [2] 8.72 µM and 6.64 µM | [4] 1.43 µM and 1.58 µM | [6] 31.1 µM | [10] 10.4 µM | [11] 11 µM | [16] 17.7 µM [middle of 5 runs]

c1ccc2scnc2c1
active: [1] 56 µM and 16.7 µM | [7] 31.7 µM
inactive: [2] | [7] | [10] | [16]

Cc1cccc(O)c1
active: [1] 19.6 µM
inactive: [2] | [7] | [10] | [11]

CN(C)C(=O)Nc1ccccc1
inactive: [7] | [10] | [11]
active: [1] 43.8 µM

[O-]/[N+](=N\O)c1ccccc1
active: [7] 31.7 µM
inactive: [1] | [2]

O=c1cc[nH]cc1
inactive: [1] | [7] | [16]

From PubChem BioAssay (EPA / NIEHS)
